Sampled rows, rich in hits. Any-hit rate of the full collection: about 3.1%.
FadD28 FP inh – inhibitors of Mycobacterium tuberculosis FadD28 bisubstrate binding; AID 588549; hit rate 0.22% among 360,000; inhibition, % at 12.5 µM; FadD28 bisubstrate probe binding, fluorescence polarization; in the data active = inhibition above about 8.5%, passing the limit was not always enough
SARS 3CLpro inh-1 – SARS-CoV 3CLpro protease inhibition. recombinant SARS-CoV 3CLpro, quenched FRET peptide cleavage. hit rate 0.14% among 290,000. AID 1706. P0C6X7. inhibition, % at 6 µM; in the data active = inhibition above about 12%
FBA Mtb inh – Mtb fructose-bisphosphate aldolase inhibition | P9WQA3 | purified M. tuberculosis FBA, fluorescence read-out | inhibition, % at 1 µM | hit rate 2.3% among 360,000; in the data active = inhibition above about 27%;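 note: 0% = vehicle and 100% = reference inhibitor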
Target sequence (P9WQA3 whole entry, looked up): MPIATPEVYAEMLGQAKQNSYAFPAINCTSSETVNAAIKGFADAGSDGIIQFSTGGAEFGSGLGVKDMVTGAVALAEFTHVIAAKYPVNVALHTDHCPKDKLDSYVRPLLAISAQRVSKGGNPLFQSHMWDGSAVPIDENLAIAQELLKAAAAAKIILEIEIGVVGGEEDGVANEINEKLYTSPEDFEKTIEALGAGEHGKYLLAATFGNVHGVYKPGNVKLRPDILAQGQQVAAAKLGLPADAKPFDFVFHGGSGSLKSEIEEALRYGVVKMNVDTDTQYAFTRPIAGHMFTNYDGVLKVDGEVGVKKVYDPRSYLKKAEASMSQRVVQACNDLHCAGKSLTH
GDH-TPI inh – counter-screen for M. tuberculosis FBA inhibitors: GDH-TPI coupled enzymes; AID 588335; GDH-TPI coupled enzyme counterscreen, NADH absorbance; inhibition, % at 4.8 µM; hit rate 1.2% among 360,000; in the data active = inhibition above about 30%;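 note: 0% = DMSO wells and 100% = wells lacking the enzyme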
Mtb BioA inh – blocks M. tuberculosis BioA enzyme activity | hit rate 0.096% among 360,000 | AID 602481 | purified M. tuberculosis BioA enzyme, plate reader | inhibition, % at 9.99 µM; in the data active = inhibition above about 40%
SARS 3CLpro inh-2 – SARS 3CLpro inhibition, confirmation assay; hit rate 36% among 380; shares compounds with SARS 3CLpro inh-1; AID 1879; QFRET protease activity assay; inhibition, % at 6 µM; in the data active = inhibition above about 13%
The depositor's hits bear a star; / = no result given.

SMILES	FadD28 FP inh	SARS 3CLpro inh-1	FBA Mtb inh	GDH-TPI inh	Mtb BioA inh	SARS 3CLpro inh-2
COc1ccc(NC(=O)c2sc3nc(N4CCOCC4)c4c(c3c2N)CC(C)(C)OC4)cc1	-2	-4	-1	0	-1	/
COc1ccc(CNC(=O)C[C@@H]2CC[C@H]3[C@H](COc4ccc(NC(C)=O)cc4C(=O)N3C)O2)cc1	/	/	/	/	4	/
COCC#Cc1cnc2c(c1)C(=O)N([C@H](C)CO)C[C@@H](C)[C@@H](CN(C)C(=O)c1ccc3c(c1)OCO3)O2	/	/	/	/	0	/
CN1[C@@H]2Cn3c(ccc(-c4ccccc4)c3=O)[C@H]1[C@@H](C(=O)NCC1CC1)[C@@H]2CO	/	/	/	/	0	/
COc1ccc(C2CC(c3cccs3)=NN2C(=O)CCl)cc1OC (stereo not given)	0	74*	0	13	-1	81*
COc1ccc(-c2cc(N)n(S(=O)(=O)c3c(F)c(F)c(F)c(F)c3F)n2)cc1OC	-6	14*	-3	-1	-2	2
O=C(C[C@@H]1C[C@H]2c3cc(NC(=O)NC4CCCC4)ccc3O[C@H]2[C@H](CO)O1)NCc1ccc(Cl)cc1	/	/	/	/	-2	/
C[C@@H]1CN([C@H](C)CO)C(=O)Cc2cc(NS(C)(=O)=O)ccc2O[C@H]1CN(C)C(=O)Nc1cccc2ccccc12	/	/	/	/	1	/
CC(=O)n1cc(N(C(=O)CCl)c2ccc(Cl)cc2)c2ccccc21	-2	13*	1	-9	14	35*
Cc1ccc(S(=O)(=O)N(C)C[C@H]2Oc3ccc(NS(=O)(=O)c4ccc(F)cc4)cc3C(=O)N([C@H](C)CO)C[C@@H]2C)cc1	/	/	/	/	1	/
O=C(N/N=C\c1c(O)ccc2ccccc12)c1cncc(Br)c1	-1	29*	-5	26	-5	26*
CC(C)c1nc(Cl)c(C#N)c2c1COC(C)(C)C2	0	-2	1	5	/	/
CCc1cccc(CC)c1N(COC)C(=O)Cn1nnc2ccccc21	-2	12*	0	13	5	13*
C[C@@H]1CN([C@@H](C)CO)C(=O)Cc2cc(NS(=O)(=O)c3cn(C)cn3)ccc2O[C@H]1CN(C)C(=O)Nc1ccccc1	/	/	/	/	-1	/
CC(C)Oc1cc(NC(=O)CSCC(=O)Nc2cccc(C(F)(F)F)c2)c(Cl)cc1Cl	-9	17*	0	-6	-1	1
COc1c(Cl)cc(C(=O)NN)cc1Cl	-2	16*	-3	0	/	17*
COCCOC(=O)/C(C#N)=C/c1cn(Cc2ccccc2)nc1-c1cccnc1	-1	16*	-2	12	1	2
C[C@@H]1CN([C@@H](C)CO)C(=O)c2cc(-c3ccccc3)cnc2O[C@@H]1CN(C)C(=O)c1ccccc1F	/	/	/	/	-4	/
CCCNC(=O)[C@H]1[C@H](CO)[C@H]2Cn3c(ccc(C4=CCCCC4)c3=O)[C@@H]1N2CCC	/	/	/	/	-3	/
COc1cccc(N2C(=O)/C(=C/c3ccc(C)o3)C(=O)NC2=S)c1	4	13*	-1	-10	/	-4
Cn1cccc1/C=N\NC(=O)c1cncc(Br)c1	-3	-3	-1	26	1	/
CCCc1nc2sc3ccccc3c(=O)c2c(=O)n1CCOC	/	-1	/	/	/	/
O=c1oc(CCO)cc2ccc(-c3ccc4[nH]ccc4c3)cc12	-2	/	5	14	0	/
O=C(N/N=C/c1ccncc1)c1cccc(S(=O)(=O)Nc2ccc(Cl)cc2)c1	-3	62*	-2	7	/	-1
CC(C)C12CN(C(=O)c3ccccc3[N+](=O)[O-])CC(C(C)C)(CN(C(=O)c3ccccc3[N+](=O)[O-])C1)C2=O	-1	29*	-2	-8	/	35*
COc1cc(C(=O)Nc2ccc(N3CCN(C(=O)c4ccc(C)cc4)CC3)cc2)cc(OC)c1OC	1	14*	2	8	-1	0
C[C@@H]1CN([C@@H](C)CO)C(=O)c2cc(C#CC3CCCC3)cnc2O[C@H]1CN(C)C(=O)c1ccncc1	/	/	/	/	2	/
CCC(=O)c1ccc(OCC(=O)O)cc1	0	1	0	-4	/	/
O=[N+]([O-])/C=C/c1cn(Cc2ccccc2)c2ccccc12	0	13*	-2	19	/	-2
COc1ccc2cc(C3(C)NC(=O)N(CC(=O)NCc4ccco4)C3=O)ccc2c1 (stereo not given)	-3	16*	-1	10	1	12*

Screening results (PubChem)
